Screening data deposited in PubChem BioAssay by several laboratories.
Rows were chosen to be rich in hits. Some 5.4% of all compounds tested hit in one or more screens of this group.
APOBEC3G inh: APOBEC3G (human) deaminase inhibition; Q9HC16; recombinant A3G, ssDNA deamination FAM/TAMRA fluorescence; inhibition, % at 20 µM; 330,000 compounds, 0.28% hits; AID 493012;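 active = inhibition of at least 40% at 20 µM, with no more than 30% in the related APOBEC3A deaminase screen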;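 note: plate controls were DMSO wells with A3G for no effect and wells lacking A3G enzyme for full effect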
rCAG binder: molecules binding r(CAG) RNA repeats; r(CAG) RNA repeat, TO-PRO-1 dye displacement fluorescence; inhibition, % at 3 µM; 370,000 compounds, 1.3% hits;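 active = inhibition above the plate cutoff, the mean of all test compounds on that plate plus 3 SD, cut at about 35% in these data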;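 note: 0% = DMSO alone and 100% = 100 µM mitoxantrone as full dye displacement; higher means more dye released from RNA so lower well fluorescence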
PHOSPHO1 block: inhibitors of human PHOSPHO1 phosphatase. inhibition, % at 13.3 µM. recombinant PHOSPHO1, absorbance phosphatase assay. Q8TCT1. 290,000 compounds, 1.1% hits; in the data active = inhibition above about 60%
Target sequence (Q8TCT1 whole entry, looked up): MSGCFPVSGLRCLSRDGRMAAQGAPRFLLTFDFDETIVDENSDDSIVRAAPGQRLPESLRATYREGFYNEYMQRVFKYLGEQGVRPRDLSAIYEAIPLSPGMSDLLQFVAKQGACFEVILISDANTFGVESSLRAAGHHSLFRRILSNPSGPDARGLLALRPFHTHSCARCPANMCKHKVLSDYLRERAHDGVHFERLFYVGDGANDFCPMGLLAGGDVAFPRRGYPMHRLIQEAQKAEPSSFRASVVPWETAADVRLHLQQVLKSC
A3A deaminase: inhibitors of human APOBEC3A DNA deaminase | P31941 | recombinant A3A, FAM/TAMRA ssDNA deamination fluorescence | inhibition, % at 20 µM | 330,000 compounds, 0.41% hits;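 active = at least 40% inhibition at 20 µM here, with at most 30% in a related deaminase screen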;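 note: plate controls were A3A with DMSO for no effect and wells lacking A3A enzyme for full effect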
ALR H2O2 inh: inhibitors of human sulfhydryl oxidase ALR; inhibition, % (concentration not given with the values); P55789; purified ALR, DTT oxidation, H2O2 HRP-luminol luminescence; AID 485317; 290,000 compounds, 3.8% hits;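 active = mean replicate inhibition above about 79%, with every replicate also reaching it, limit read from the data; inconclusive = only one of the two criteria met; inactive = mean below limit and not every replicate reaching it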
Target sequence (P55789 whole entry, looked up): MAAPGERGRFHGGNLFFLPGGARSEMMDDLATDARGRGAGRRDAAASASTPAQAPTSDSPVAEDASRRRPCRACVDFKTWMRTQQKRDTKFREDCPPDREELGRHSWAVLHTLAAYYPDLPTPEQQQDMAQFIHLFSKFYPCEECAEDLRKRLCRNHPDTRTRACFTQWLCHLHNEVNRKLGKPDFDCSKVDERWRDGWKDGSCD
aDG glyco up: increases alpha dystroglycan glycosylation. activation, % at 10 µM. 360,000 compounds, 0.22% hits. Pro5-aDG cells, alpha-DG glycosylation AlphaScreen (IIH6); 0% Pro5, 100% B10-LARGE cell signal;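 active = activation of at least 8% versus controls, or a plate z-score of at least 8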;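 note: Pro5 are CHO cells carrying HIG-tagged alpha-DG that lacks glycosylation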
rCAG bind conf: r(CAG) RNA repeat binding, confirmation | 4,300 compounds, 70% hits | shares compounds with rCAG binder | inhibition, % at 3 µM | TO-PRO-1 dye displacement fluorescence;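 active = inhibition above a per-plate cutoff, the mean inhibition of sample wells plus 3 SD, cut at about 35% in these data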;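 note: loss of TO-PRO-1 fluorescence as compound displaces dye from 1x1 AA loop RNA; 0% = DMSO only wells and 100% = 100 µM mitoxantrone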
dCAG dye counter: disrupts DNA CAG TO-PRO-1 complex, flagging rCAG hits; 4,300 compounds, 94% hits; d(CAG) DNA oligo TO-PRO-1 dye displacement, fluorescence; shares compounds with rCAG binder; inhibition, % at 3 µM;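 active = inhibition above its plate's cutoff, the mean test-well inhibition plus 3 SD, cut at about 4.8% in these data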;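 note: 0% = DNA dye mix with DMSO and 100% = 100 µM mitoxantrone; hits displace the dye from DNA and so lower well fluorescence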
dCAG dye DR: counter-screen for rCAG binders: inhibitors of DNA CAG TO-PRO-1 complex; 250 compounds, 20% hits; DNA CAG/GTC duplex TO-PRO-1 dye displacement fluorescence; shares compounds with rCAG binder; AID 686960; IC50, µM; in the data active = IC50 below about 10 µM
Numbers without * were called inactive; i = inactive; ? = inconclusive; . = no result shown.

SMILES | APOBEC3G inh | rCAG binder | PHOSPHO1 block | A3A deaminase | ALR H2O2 inh | aDG glyco up | rCAG bind conf | dCAG dye counter | others
COc1cccc(=O)c2c(C)n(CC(=O)c3ccccc3)c(C)c12 | 7 | 37* | 12 | 10 | -7 | 0 | 33 | 17*
Cn1cc(SCC(=O)N2CCOCC2)c2ccccc21 | -7 | 1 | 34 | -3 | . | 0 | . | .
COc1ccc(C=NNc2ccc([N+](=O)[O-])cc2S(=O)(=O)Nc2ccccc2C(=O)O)cc1OC | -5 | 90* | . | -3 | 55 | 0 | 94* | 75*
S=c1[nH]nc(COc2ccccc2)n1/N=C/C(Cl)=C/c1ccccc1 | 21 | 52* | 36 | 3 | 4 | 0 | 72* | 34* | dCAG dye DR=i
COc1ccc(Cn2c(C)c(CC(=O)Nc3ccc(Oc4cccnc4)c(C)c3)c3ccccc32)cc1 | . | 17 | . | . | . | . | . | .
COc1ccc(C(C(=O)NC(C)(C)C)N(C[C@H]2CC[C@@H]([C@@H]3CC[C@H](CO)O3)O2)C(=O)c2ccccc2)cc1 (some centres not stated) | 4 | -1 | . | 3 | . | 0 | . | .
Cc1ccc(-c2csc3nc(SCC(=O)Nc4ccc(Cl)c(C(=O)O)c4)[nH]c(=O)c23)cc1 | 2 | 81* | 4 | 3 | 57 | 0 | 55* | 20*
C#CCNC(=O)C[C@H]1C[C@@]2(C(=O)OC)C(=C[C@H](C(C)(C)C)O[C@@H]2C)N(Cc2cccc3ccccc23)C1=O | . | 4 | . | . | . | . | . | .
Cc1ccc(S(=O)(=O)Nc2ccc(Nc3nccn4c(-c5cccc(OC(F)(F)F)c5)cnc34)cc2)cc1 | . | 15 | . | . | . | 3 | . | .
CCS(=O)(=O)C1=NN2C(=N)/C(=C\c3ccc(OCCOc4cccc(OC)c4)c(OC)c3)C(=O)N=C2S1 | . | 49* | 1 | . | 55 | 0 | 91* | 76*
NNC(=O)CSc1ncc(-c2ccccc2)[nH]1 | -7 | 6 | -27 | 3 | 36 | 1 | . | .
COCCNC(=O)CS(=O)Cc1nc(-c2ccc(Cl)cc2)oc1C (configuration not stated) | -6 | 3 | -2 | -5 | . | 0 | . | .
CCC(C)c1ccc(OCC(=O)Nc2ccc3[nH]c(=O)[nH]c3c2)cc1 (configuration not stated) | -4 | -2 | 5 | -5 | -3 | 0 | . | .
CC(=O)NC1CCCCN(Cc2ccc(Cl)cc2)C1=O (configuration not stated) | . | 2 | . | . | . | . | . | .
Cc1cccc(-c2cccc3c4c([nH]c23)[C@@H]2C[C@H](N(C)C(=O)Nc3ccccc3)[C@H]([C@H](C)O)C(=O)N2CC4)c1 | . | 21 | . | . | . | . | . | .
COc1ccc(C=NNC(=S)NN=Cc2ccc(OC)c(OC)c2)cc1OC | . | 11 | . | . | . | 0 | . | .
CCCCc1c(O)nc(SCC(=O)N2CCOCC2)n(-c2ccc(C)cc2)c1=O | . | 1 | . | . | . | 0 | . | .
CC1(C(=O)NS(=O)(=O)c2cccs2)CCN1C(=O)C1CCCCC1 (configuration not stated) | . | 3 | . | . | . | 1 | . | .
CC1(c2nnnn2-c2ccc3c(c2)OCCO3)CCC(=O)N1CCc1ccc(O)cc1 (configuration not stated) | . | 4 | . | . | . | 0 | . | .
FC(F)(F)C1=Nc2cccc3cccc(c23)N1 | 84 | 94* | . | 98 | . | 0 | 47* | 38*
O=C(/C(=N/N=C/c1ccc(O)c(O)c1O)c1ccccc1)c1ccccc1 | 6 | 61* | -8 | 6 | 99* | 0 | 74* | 42*
CC1(C(=O)NS(=O)(=O)c2ccc(Cl)cc2)CCN1C(=O)CCc1ccc(Cl)cc1Cl (configuration not stated) | . | 52* | . | . | . | 0 | 49* | 13*
Cc1nc(S/C(=C\c2ccc(-c3ccc(C(=O)O)c(Cl)c3)o2)C(=O)O)n[nH]1 | . | 36* | 45 | . | . | 0 | 50* | 16*
O=C(O)COc1ccc(/C=N/NC(=O)/C(=C/C=C/c2ccccc2)NC(=O)c2ccccc2)cc1 | 3 | 53* | 30 | -3 | . | 0 | 43* | 17*
CCn1c2ccccc2c2cc(NC(=O)COC(=O)c3ccccc3O)ccc21 | 0 | 4 | 26 | -1 | 2 | 0 | . | .
